From PubChem BioAssay AID493030 (The Scripps Research Institute Molecular Screening Center, 2011) come the findings set out here.

Each structure is given as a SMILES string. Hit rate of the full screen: of about 2,300 compounds, about 1,500 (65%) were called active.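 Rule for the calls: active = mean inhibition over three repeats above a set limit taken from the earlier primary screen (cut at about 30% in these data); inactive = the rest.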 So high a share suggests a set chosen from earlier hits. A selection follows.

The target in the experiment is Platelet-activating factor acetylhydrolase 2, cytoplasmic (Homo sapiens) (UniProt Q99487). Description: PAFAH2 enzyme inhibitors, confirmation, biochemical, fluorescence polarization, human (AID 493030).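 Note: inhibitor blocks binding of rhodamine activity probe so polarization falls; 0% = enzyme with DMSO and 100% = wells lacking PAFAH2 protein.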 Conditions: recombinant PAFAH2, FP-rhodamine activity probe, at 3.39 µM, hits give high values.
Broadly, the inhibition is the drop in the measured response relative to a control, in per cent. For `CCc1ccc(C(=O)OCC(=O)Nc2cccc(S(=O)(=O)NC3=NCCCCC3)c2)cc1`, the inhibition was 51.8% (active).
Turning to `COc1ccc(S(=O)(=O)N2CCOCC2)cc1NC(=O)Cc1c(F)cccc1Cl`, the inhibition is 24.1% (inactive).
As for `COc1ccc(S(=O)(=O)N2CCOCC2)cc1NC(=O)Cc1coc2cc(C)ccc12`, the figure is 46.8% (active).
As for `COc1ccc(C(=O)O/N=C(\N)Cc2ccc(Cl)cc2Cl)cc1OC`, the figure is 80.9% (active); as for `O=C(COC(=O)c1ccc2c(c1)OCCO2)NCc1ccccc1`, 45.8% (active).
With `Cc1ccc(F)cc1S(=O)(=O)Nc1cccc(C(=O)N2CCCC(C(N)=O)C2)c1` (centres undefined) the figure was 12.6% (inactive); with `CC(=O)Nc1ccc(NC(=O)COC(=O)c2ccccc2C(=O)c2ccccc2)cc1`, 18.4% (inactive).
Consider `O=C(COC(=O)c1ccccc1C(=O)c1ccccc1)c1ccco1`, for which the inhibition was 33.5% (active).
As for `Cc1ccc(C(=O)OCC(=O)Nc2ccc(Cl)cn2)cc1S(=O)(=O)N1CCOCC1`, the figure is 54.4% (active); as for `Nc1ccc(C(=O)OCC(=O)NC2CCCc3ccccc32)cc1[N+](=O)[O-]` (centres undefined), 52.2% (active).
As for `O=C(COC(=O)c1ccco1)Nc1ccc(Cl)cn1`, the figure is 33.1% (active).
With `CCC(C)(C)c1ccc(Oc2ccc(NC(=O)COC(=O)C3=COCCO3)cc2)cc1` the figure was 61.5% (active); with `Cc1ccc(Cl)cc1NC(=O)COC(=O)C1CCCCC1`, 17.7% (inactive).
Turning to `O=C(COC(=O)/C=C/c1cccc(Cl)c1)NCc1cccs1`, the inhibition is 35% (active).
With `CN(C)S(=O)(=O)c1cccc(NC(=O)COC(=O)/C=C/c2cccs2)c1` the figure was 58.5% (active); with `O=C(COC(=O)/C=C/c1ccc(OC(F)F)cc1)NC1CCCCC1`, 62.1% (active).
As for `Oc1c(Cl)cc(Cl)c(Cl)c1Cc1c(O)c(Cl)cc(Cl)c1Cl`, the figure is 23.1% (inactive); as for `CC(C)(C)c1ccc(/C=C2\Oc3c(ccc(O)c3CN3CCN(CCO)CC3)C2=O)cc1`, 66.7% (active).
With `Cc1oc2cc(Br)c(O)c(Br)c2c1C(=O)c1ccccc1` the figure was 49.5% (active); with `Cc1cc(C(=O)OCC(=O)Nc2ccc(F)c(F)c2)c(C)o1`, 74.4% (active); with `O=[N+]([O-])c1ccc(C=Nc2ccc(Cl)cc2Cl)s1`, 7.11% (inactive).
Turning to `O=C(COC(=O)c1cccs1)NCc1cccs1`, the inhibition is 45.9% (active).
As for `O=C(COC(=O)c1cccc(Cl)c1)NC1CCCCCCC1`, the figure is 67.1% (active); as for `O=C(NNC(=O)c1ccccc1O)c1ccccc1O`, 20.3% (inactive); as for `C=CCOc1ccc(/C=C/C(=O)OCC(=O)NC(C)c2ccc(F)cc2)cc1` (centres undefined), 32.5% (active).
Take `O=C(OCc1cn(-c2ccc(Cl)c(Cl)c2)nn1)c1ccccc1Cl`: the inhibition is 43.1% (active).
As for `C=CCOc1ccc(/C=C/C(=O)OCC(=O)NC2CCCCCC2)cc1`, the inhibition is 77.1% (active).
With `N#Cc1ccccc1Sc1ccccc1C(=O)OCC(=O)NC1CCCCC1` the figure was 21.3% (inactive).
As for `O=C(Nc1nnc(SCc2c(Cl)cccc2Cl)s1)C1CCCO1` (centres undefined), the figure is 24% (inactive).
